Measurements reported in the antibiotic and cytotoxicity screens of Wong et al. (2023).
Screen size: about 39,000 compounds; about 1,500 (3.8%) were called active. This excerpt belongs to a sample that is enriched for actives.

system: HSkMC (human skeletal muscle cells); experiment: cytotoxicity call (relative viability < 0.9); conditions: 10 µM

Row | Compound | cytotoxicity call
1 | C[C@@H]1CCCCO[C@@H](CN(C)C(=O)Cc2ccccc2)[C@@H](C)CN([C@@H](C)CO)C(=O)c2cc(NS(=O)(=O)c3ccc(Cl)cc3)ccc2O1 | inactive
2 | C[C@@H]1CN([C@H](C)CO)C(=O)c2cccc(NC(=O)c3ccc(-c4nccs4)cc3)c2O[C@H]1CN(C)Cc1ccc(Cl)c(Cl)c1 | inactive
3 | C[C@@H]1CCCCO[C@@H](CN(C)Cc2ccc(Cl)c(Cl)c2)[C@@H](C)CN([C@@H](C)CO)C(=O)c2cc(NS(=O)(=O)c3ccc(F)cc3)ccc2O1 | inactive
4 | CCOC(=O)c1c(CN2CCN(c3ccccc3)CC2)n(-c2ccccc2)c2cc(Br)c(O)cc12 | active
5 | CC(C)NC(=O)Nc1ccc2c(c1)C(=O)N([C@@H](C)CO)C[C@@H](C)[C@@H](CN(C)C(=O)NC1CCCCC1)O2 | inactive
6 | C[C@H]1CN([C@@H](C)CO)C(=O)Cc2cc(NC(=O)Nc3ccc4c(c3)OCO4)ccc2O[C@H]1CN(C)Cc1ccc(Cl)c(Cl)c1 | active
7 | CC(C)(C)S(=O)N1Cc2cc(C(=O)Nc3ccc(-c4ccccc4)cc3)nc(-c3cccc(-c4cccc(F)c4)c3)c2[C@@H]1CCO (some centres undefined) | active
8 | COc1ccc(CN(C)C[C@@H]2OCCCC[C@H](C)Oc3ccc(NC(=O)Nc4ccc(C(F)(F)F)cc4)cc3C(=O)N([C@@H](C)CO)C[C@H]2C)cc1 | active
9 | C[C@H](CO)N1C[C@H](C)[C@H](CN(C)Cc2ccc(Oc3ccccc3)cc2)Oc2ccc(NC(=O)Nc3ccc(F)cc3)cc2CC1=O | inactive
10 | C[C@]1(C(=O)NCC(F)(F)F)c2ccccc2C(=O)N(Cc2cc(C(F)(F)F)cc(C(F)(F)F)c2)[C@H]1c1ccc(CO)cc1 | inactive
11 | COc1ccc(NC(=O)N(C)C[C@H]2Oc3ncc(C#CCN(C)C)cc3C(=O)N([C@@H](C)CO)C[C@@H]2C)cc1 | inactive
12 | C[C@H](CO)N1C[C@H](C)[C@H](CN(C)S(C)(=O)=O)Oc2ccc(NC(=O)Nc3ccccc3)cc2CC1=O | active
13 | O=C(C[C@@H]1C=C[C@@H](NC(=O)Cc2ccccn2)[C@@H](CO)O1)NCCCN1CCOCC1 | inactive
14 | C[C@H]1CN([C@@H](C)CO)C(=O)c2cc(NC(=O)Cc3cn(C)c4ccccc34)ccc2O[C@@H]1CN(C)Cc1ccc(C(=O)Nc2ccccc2N)cc1 | active
15 | CC(C)Cn1cnc2c1c(=O)n(C)c(=O)n2C | inactive
16 | CC[N+](C)(CC)Cc1ccccc1 | inactive
17 | COc1ccccc1CNC(=O)C[C@@H]1C[C@@H]2c3cc(NC(=O)c4ccc5c(c4)OCO5)ccc3O[C@@H]2[C@H](CO)O1 | inactive
18 | O=C(C[C@H]1C[C@H]2c3cc(NC(=O)NC4CCCC4)ccc3O[C@H]2[C@H](CO)O1)NCc1ccc(-c2ccccc2)cc1 | inactive
19 | CCCNC(=O)Nc1ccc2c(c1)OC[C@@H](C)N(C(=O)C1CCOCC1)C[C@@H](C)[C@@H](OC)CN(C)C2=O | inactive
20 | Cc1noc(C)c1S(=O)(=O)Nc1ccc2c(c1)C(=O)N([C@@H](C)CO)C[C@H](C)[C@@H](CN(C)S(=O)(=O)c1cn(C)cn1)O2 | inactive

Row | Compound | cytotoxicity call
21 | C[C@@H]1CCCCO[C@@H](CN(C)S(C)(=O)=O)[C@@H](C)CN([C@@H](C)CO)C(=O)c2cc(NC(=O)CCCN(C)C)ccc2O1 | inactive
22 | COc1ccc(NC(=O)N(C)C[C@@H]2Oc3ccc(NC(=O)Nc4cccc5ccccc45)cc3CC(=O)N([C@H](C)CO)C[C@@H]2C)cc1 | inactive
23 | CN1CCN(C(=O)[C@H]2C[C@H]3CN(c4ncc(F)cn4)C[C@@H]3N2C)CC1 | inactive
24 | COc1ccc(C#Cc2ccc([C@@H]3[C@@H](CO)N4CCCCN(S(=O)(=O)c5cn(C)cn5)C[C@H]34)cc2)cc1 | active
25 | CO[C@@H]1CN(C)C(=O)c2cc(NC(=O)Nc3ccccc3F)ccc2OC[C@@H](C)N(CCC(F)(F)F)C[C@H]1C | inactive
26 | CCC1C=C2C(=O)OC(=O)C2CC2=C(C(=O)OC2=O)C(OC(C)=O)C1CC (centres undefined) | inactive
27 | COCC#Cc1ccc2c(c1)O[C@@H](CN(C)C(=O)COC)[C@H](C)CN([C@@H](C)CO)S2(=O)=O | inactive
28 | COc1ccc(NC(=O)N(C)C[C@@H]2Oc3c(NC(=O)Nc4ccc(C(F)(F)F)cc4)cccc3C(=O)N([C@H](C)CO)C[C@@H]2C)cc1 | inactive
29 | C[C@H](CO)N1C[C@H](C)[C@H](CN(C)Cc2ccc(C(F)(F)F)cc2)Oc2ccc(NC(=O)Cn3cnnn3)cc2CC1=O | inactive
30 | C[C@@H](C(=O)N(C)C[C@H]1OCc2ccccc2-c2c(n(C)c3ccccc23)C(=O)N([C@@H](C)CO)C[C@@H]1C)c1ccccc1 | inactive
31 | C[C@@H]1CN([C@H](C)CO)C(=O)c2cccc(NC(=O)Nc3ccc(C(F)(F)F)cc3)c2O[C@@H]1CN(C)Cc1ccc(Cl)c(Cl)c1 | active
32 | O=C(C[C@H]1C[C@H]2c3cc(NS(=O)(=O)c4ccc(F)cc4)ccc3O[C@H]2[C@@H](CO)O1)N1CCCCC1 | inactive
33 | NCC[C@H]1CC[C@@H](NC(=O)C2CC2)[C@@H](CO)O1 | inactive
34 | c1cnc(-c2cc[nH]n2)cn1 | inactive
35 | CC(C)NC(=O)N(C)C[C@@H]1OCCCC[C@H](C)Oc2ccc(NC(=O)C3CCCCC3)cc2C(=O)N([C@H](C)CO)C[C@@H]1C | inactive
36 | C[C@H]1CCCCO[C@H](CN(C)Cc2ccc(C(F)(F)F)cc2)[C@@H](C)CN([C@@H](C)CO)C(=O)c2cc(N(C)C)ccc2O1 | inactive
37 | C=CC[C@H](CC(=O)N(CCO)Cc1ccccc1)C(=O)N[C@@H](COC(=O)[C@@H](CC=C)CC(=O)OC(C)(C)C)Cc1c[nH]c2ccccc12 | inactive
38 | C[C@@H]1CCCCO[C@H](CN(C)S(=O)(=O)c2cn(C)cn2)[C@@H](C)CN([C@@H](C)CO)C(=O)c2cc(NC(=O)Nc3cccc4ccccc34)ccc2O1 | inactive
39 | Cn1cc(-c2ccno2)c(C(=O)O)n1 | inactive
40 | Cc1ccc(S(=O)(=O)Nc2ccc3c(c2)C(=O)N([C@@H](C)CO)C[C@H](C)[C@H](CN(C)Cc2ccc(Oc4ccccc4)cc2)O3)cc1 | inactive
